# Screening data (PubChem)
# Sfp PPTase inh – qHTS Assay for Inhibitors of Bacillus subtilis Sfp phosphopantetheinyl transferase (PPTase); 4'-phosphopantetheinyl transferase ffp (Bacillus subtilis), Q9F4F7; AID 1490, 2009; Potency, µM, without a hit: largest response in the series, negative = inhibition, hits mostly inhibitors; Biochemical Sfp PPTase activity, qHTS; actives 3.5% (n = 310,000);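 further: the enzyme is Sfp with the accession as filed and its product quenches rhodamine fluorescence; 0% = enzyme reaction without inhibitor and -100% = no enzyme wells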
#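 Reaction rates are the 30-min fluorescence difference (ex 525, em 598 nm) in wells containing 15 nM Sfp, 5 uM rhodamine-CoA and 12.5 uM BHQ-2-YbbR at pH 7.6 with 10 mM MgCl2.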
# HP1b binding inh – HTS for Inhibitors of HP1-beta Chromodomain Interactions with Methylated Histone Tails. Chromobox protein homolog 1 (Homo sapiens), P83916. AlphaScreen HP1-beta / biotin-H3K9me3 peptide binding. Potency, µM (highest dose often 114 µM), without a hit: at the top dose activity change, negative = inhibition, hits mostly inhibitors. actives 0.56% (n = 390,000). AID 540317, 2011; further: nearly all actives have a fitted effect of over 70% in size
#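 Compound inhibition of the preformed complex between 50 nM HP1-beta and 50 nM biotinylated H3K9me3 peptide was read by AlphaScreen. Buffer was PBS pH 7.4 with 0.01% Tween-20. Incubations ran 30 min at room temperature, with 10 ug/mL donor/acceptor beads.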
# PLK1 PBD inh – qHTS for Inhibitors of PLK1-PDB (polo-like kinase 1 - polo-box domain): Primary Screen; Serine/threonine-protein kinase PLK1 (Homo sapiens), P53350; Plk1 PBD binding of FITC phosphopeptide, fluorescence polarization; Potency, µM, for inactives: max response, negative = inhibition, usual class: inhibitors; actives 2.8% (n = 360,000); further: series mostly up to about 57 µM; on the % scale 0 is the no-effect control and ±100 the full control effect; nearly all actives have a fitted effect of over 65% in size
# G9a block – qHTS Assay for Inhibitors of Histone Lysine Methyltransferase G9a | Histone-lysine N-methyltransferase EHMT2 (Homo sapiens), Q96KQ7 | G9a H3K9 monomethylation, AlphaScreen, 2 h | Potency, µM (highest dose often 102 µM), without a hit: at the highest dose activity, negative = inhibition, hits mostly inhibitors | actives 8.8% (n = 350,000); further: on the % scale 0 is the no-effect control and ±100 the full control effect; nearly all actives have a fitted effect of over 75% in size
#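 AlphaScreen detection with an anti-monomethyl H3K9 antibody quantified product after a 2 h room-temperature reaction containing 500 nM biotinylated H3K9 peptide, 20 µM SAM and 20 nM enzyme, which had been preincubated 15 min with compound.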
# BAZ2B inh – qHTS Assay for Inhibitors of BAZ2B; AlphaScreen BAZ2B-H3K14Ac peptide displacement; Bromodomain adjacent to zinc finger domain protein 2B (Homo sapiens), Q9UIF8; Potency, µM (doses to about 114 µM), inactives show at the top dose activity change, negative = inhibition, hits mostly inhibitors; AID 504333, 2011; actives 4.4% (n = 360,000); further: on the % scale 0 is the no-effect control and ±100 the full control effect; nearly all actives have a fitted effect of over 60% in size
#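 AlphaScreen displacement: compounds (up to 110uM) incubated 30 min at room temperature with a preformed 50 nM BAZ2B/50 nM biotinylated H3K14Ac peptide complex in PBS pH 7.4 with Tween-20. Donor and acceptor beads at 10 ug/mL final added, 20 min light-protected before reading.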
# JMJD2A Tudor inh – qHTS Assay for Inhibitors of JMJD2A-Tudor Domain; AlphaScreen JMJD2A-Tudor / H3K4me3 peptide binding; Potency, µM (top dose mostly 114 µM), for the others: at the highest dose activity change, negative = inhibition, actives largely listed as inhibitors; actives 4.4% (n = 390,000); further: on the % scale 0 is the no-effect control and ±100 the full control effect; nearly all actives have a fitted effect of over 50% in size
# The depositor's hits bear a star; ? = inconclusive; / = no result given; ! = repeats disagree; [ ] = dose if it differs, or a comment. Sampled rows, rich in hits. Any-hit rate of the full collection: about 12%. The call rests on the fitted dose curve; in most records, active means well fitted curve in the direction sought with a large enough effect; inconclusive means small, poorly fitted or top-dose-only effect, or another doubt; inactive means no such curve, though single readings can be large; an effect the other way counts as inactive or inconclusive. Potency means the concentration at half of the fitted maximal effect.
SMILES,Sfp PPTase inh,HP1b binding inh,PLK1 PBD inh,G9a block,BAZ2B inh,JMJD2A Tudor inh
CCc1cccc(C)c1NC(=O)C(CC)Sc1nncn2c1cc1occc12 (centres undefined),/,23.8%,/,-0.2%[59 µM],-12.6%,0.7%
N/C(=N\OC(=O)c1cc(Br)ccc1Cl)c1ccccn1,-5.2%,51.2%,0.9%,56.2µM*,2.5%,12.7%
Cc1ccc(N(CC(=O)NC2CCCCC2)C(=O)CNC(=O)c2ccco2)cc1F,12.9%,14.8%,-3.7%,19.0%,3.6%,-7.4%
CCc1ccccc1N1C(=O)C(Cl)=C(N2CCOCC2)C1=O,-3.8%,82.9%,-11.5%,7.6%[0.501 µM],-4.1%,7.1%
O=c1c2nc(Br)n([C@@H]3O[C@@H]4CO[P@@](O)(=S)O[C@H]4[C@H]3O)c2nc2[nH]c(-c3ccccc3)cn12,-0.6%,/,/,/,/,/
COc1ccc(N=Nc2[nH]c3ccc(C)cc3c2O)cc1,-16.3%,23.6%,7.1%,11.2µM*,?,4.2%
Clc1ccc(/C=N/Nc2nn[nH]n2)cc1,-18.3%,29.2%,-9.1%,10µM*,-3.4%,?
CCCNC(=O)C1Cc2cc(S(=O)(=O)N3CCCCCC3)ccc2N1C(C)=O (centres undefined),/,24.3%,/,-2.6%[12.7 µM],-5.6%,3.6%
CC(=O)C[C@H]1c2cc(F)ccc2S(=O)(=O)N1c1ccc(N(C)C)cc1,/,-11.1%,-3.0%,/,/,?
COc1ccc(C(C)=NNS(=O)(=O)c2ccc(C)cc2)cc1OC,/,/,3.2%,/,/,/
Cc1ccc(S(=O)(=O)CCC(=O)OCC(=O)c2cc(C)ccc2C)cc1,/,47.3%,1.4%,23.8%[12.7 µM],1.5%,0.7%
c1ccc(OCc2nc3ccccc3s2)cc1,9.0%,93.3%,-6.9%,57.7%[59 µM],57.8%,64.2%
C/C(=C\C(=O)c1ccccc1)Nc1ccc(O)cc1,-20.6%,-36.0%,-6.9%,28.2µM*,?,?
CCC(C)Nc1c([N+](=O)[O-])cc(C)cc1[N+](=O)[O-] (centres undefined),-2.2%,?,0.0%,39.8µM*,31.6µM*,20µM*
CC1(C)CC(=O)C2=C(C1)c1c(ccc3ccccc13)NC2c1ccco1 (centres undefined),-23.8%,4.8%,-6.2%,50.1µM*,?,?
CN(C)c1ccc(CNCc2cccnc2)cc1,/,0.5%,-0.2%,/,/,-23.8%
COc1cc(C(=O)N/N=C/c2ccc(OC)c(CN3CCN(c4ccc(F)cc4)CC3)c2)ccc1O,2.1%,-13.7%,-9.0%,?,-70.2%,44.7µM*
CNC(=O)/C=C1\NC(C)(C)Cc2ccccc21,50.1µM*,26.6%,-0.6%,-19.5%[12.7 µM],-30.5%,-4.8%
COc1ccc(N2C(=O)C(=O)/C(=C(/O)c3ccc(C)cc3)C2c2cccnc2)cc1 (centres undefined),-8.7%,0.0%,6.0%,?,56.2µM*,?
Cc1cccc(-c2noc(-c3ccccc3OCC(=O)Nc3ccc([N+](=O)[O-])cc3)n2)c1,/,-15.2%,/,?,-34.2%,28.2µM*
Clc1ccc(-n2nnnc2-c2ccccc2)cc1,-20.6%,-15.4%,-28.7%,44.7µM*,1.2%,2.9%
O=C(C=Cc1ccccc1)Nc1ccccc1,/,13.5%,-1.6%,/,/,-11.0%
CCOC(=O)C1CCN(C(=O)CSc2nnc(-c3ccco3)n2-c2ccccc2)CC1,10.1%,26.8%,-10.5%,44.7µM*,-4.5%,-16.1%
Cc1cc(C)c2c(c1)c(C)cc1nnc(SCC(=O)c3cccs3)n12,15.9%,5.7%,0.1%,3.16µM*,0.9%,?
Cc1ccc(Sc2ncnc3onc(C)c23)cc1,1.5%,31.6%,18.9µM*,27.1%,4.7%,16.4%[11.4 µM]
SMILES,Sfp PPTase inh,HP1b binding inh,PLK1 PBD inh,G9a block,BAZ2B inh,JMJD2A Tudor inh
COc1ccc2ccccc2c1C(=O)/C=C\c1ccoc1,7.94µM*,?,-11.8%,44.7µM*,28.2µM*,?
O=C(CCC(=O)Nc1ccc(Br)cc1)N/N=C/c1cc([N+](=O)[O-])ccc1O,17.0%,34.5%,2.0%,24.4%,-32.1%,-12.6%
CSc1ccc(CCNC(=O)Cn2ccc3cc(S(=O)(=O)N4CCCCCC4)ccc32)cc1,/,21.4%,/,-25.3%[59 µM],-20.1%,-0.3%
Oc1cnc2ccccc2c1CN1CCOCC1,19.7%,27.5%,-8.7%,?,-36.9%,-35.9%
COCCNC(=S)NNc1ccccc1[N+](=O)[O-],10µM*,?,15µM*,?,50.1µM*,?
COCC1COS(=O)(=O)NC1(C)C (centres undefined),0.0%,16.7%,-8.4%,8.3%,-7.6%,-18.9%
NC(=O)c1cc[n+](CC2=C(C(=O)O)N3C(=O)[C@@H](NC(=O)[C@@H](c4ccccc4)S(=O)(=O)[O-])[C@H]3SC2)cc1,/,/,/,3.77µM*,/,/
CC(=O)NCCc1nc2ccccc2[nH]1,12.1%,46.5%,-2.9%,-11.5%[59 µM],-2.6%,1.4%
O=C(Cn1nc(C(=O)O)c2ccccc2c1=O)NCc1ccco1,7.0%,?,21.2µM*,-44.6%,/,-11.3%[11.4 µM]
CCCCC1OC23CCCCC2C(C#N)(C#N)C1(C#N)C(=N)O3 (centres undefined),-0.6%,23.5%,-7.1%,-29.2%[59 µM],?,-13.7%
CCSc1ncc(Cl)c(C(=O)N(Cc2ccc(N(C)C)cc2)C2CCS(=O)(=O)C2)n1 (centres undefined),2.0%,-19.5%,-12.6%,?,?,?
COc1ccc(C(=O)c2nc3c(n2O)CCCC3)cc1OC,-22.8%,1.2%,1.7%,?,-27.3%,50.1µM*
NC(CCC(=O)NCS(=O)(=O)O)C(=O)O (centres undefined),50.1µM*,/,/,25.8%[12.7 µM],/,/
O=C(O)c1c(NC(=O)N2CCOCC2)sc2c1CCCC2,2.8%,2.0%,-11.2%,-26.9%,-19.1%,-9.8%
CN(C(=O)CSc1nc2ccccc2[nH]1)C1CCS(=O)(=O)C1 (centres undefined),/,19.9%,-0.2%,?,12.1%,7.1%
Cc1cccc(N(CC(=O)Nc2ccc(Br)cc2)S(C)(=O)=O)c1C,/,43.4%,/,-20.1%[59 µM],-10.0%,-35.4%
CCOc1cc(/C=N/Nc2nnc(C)n2N)ccc1O,56.2µM*,18.3%,-5.3%,25.1µM*,?,-15.3%
